Measured values as given in article PMC7862700, “An all-to-all approach to the identification of sequence-specific readers for epigenetic DNA modifications on cytosine”.

Legend:
Experiment in all cases: DAPPL (digital affinity profiling via proximity ligation, sequencing); 10 mM Tris-HCl pH 7.5, 50 mM NaCl, 1 mM DTT, 4% glycerol, room temperature, 30 min; GST-TFs on glutathione beads, 16-mer random dsDNA library, 0.1% formaldehyde crosslink after washing; high values mean tight binding
[1] = molecular target: T1, FEV (Homo sapiens, UniProt Q99581 1-238); conditions: protein: recombinant; tags: N-terminal GST; dsDNA, one strand shown
T1 sequence: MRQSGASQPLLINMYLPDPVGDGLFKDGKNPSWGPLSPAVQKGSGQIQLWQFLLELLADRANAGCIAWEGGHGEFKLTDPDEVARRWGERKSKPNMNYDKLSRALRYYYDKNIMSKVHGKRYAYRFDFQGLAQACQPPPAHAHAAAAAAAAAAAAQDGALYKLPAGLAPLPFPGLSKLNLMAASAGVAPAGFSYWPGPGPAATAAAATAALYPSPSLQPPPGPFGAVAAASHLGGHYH
How it was run: (§1)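 Sequencing on an Illumina NextSeq500 followed washing, crosslinking with 0.1% formaldehyde, proximity ligation (BsaI/T4 ligase, 1 h, 37 °C) and PCR amplification of pools that had been incubated for 30 min at room temperature with 200 nmole of a random double-stranded 16-mer DNA library in Tris/NaCl/DTT/glycerol buffer. Each pool held DNA-barcoded human transcription factors, expressed in yeast as GST fusions and captured on glutathione beads, plus a tag-only sample. Binding signal is a hexamer's read frequency for a factor divided by its frequency in the tag-only sample.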

[2] = molecular target: ETV5 (Homo sapiens, UniProt P41161 1-510); conditions: protein: recombinant; tags: N-terminal GST; dsDNA, one strand shown
Chain of ETV5 (P41161 whole entry): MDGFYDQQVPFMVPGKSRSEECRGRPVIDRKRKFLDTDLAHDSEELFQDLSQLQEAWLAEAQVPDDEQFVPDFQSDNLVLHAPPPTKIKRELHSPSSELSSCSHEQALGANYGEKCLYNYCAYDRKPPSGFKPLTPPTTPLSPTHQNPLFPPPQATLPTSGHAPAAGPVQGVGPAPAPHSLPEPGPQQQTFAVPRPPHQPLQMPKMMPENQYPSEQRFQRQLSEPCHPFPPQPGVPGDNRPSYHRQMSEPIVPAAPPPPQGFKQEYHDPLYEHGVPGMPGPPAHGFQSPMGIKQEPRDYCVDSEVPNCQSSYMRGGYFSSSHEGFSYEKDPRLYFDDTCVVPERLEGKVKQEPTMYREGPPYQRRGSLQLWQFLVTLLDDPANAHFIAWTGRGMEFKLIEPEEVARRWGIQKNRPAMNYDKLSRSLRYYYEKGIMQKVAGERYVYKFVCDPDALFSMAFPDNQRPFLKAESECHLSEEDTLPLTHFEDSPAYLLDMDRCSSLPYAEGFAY
How it was run: as §1

[3] = molecular target: HSF1 (Homo sapiens, UniProt Q00613 1-529); conditions: protein: recombinant; tags: N-terminal GST; chain copies: 3; dsDNA, one strand shown
Chain of HSF1 (Q00613 whole entry): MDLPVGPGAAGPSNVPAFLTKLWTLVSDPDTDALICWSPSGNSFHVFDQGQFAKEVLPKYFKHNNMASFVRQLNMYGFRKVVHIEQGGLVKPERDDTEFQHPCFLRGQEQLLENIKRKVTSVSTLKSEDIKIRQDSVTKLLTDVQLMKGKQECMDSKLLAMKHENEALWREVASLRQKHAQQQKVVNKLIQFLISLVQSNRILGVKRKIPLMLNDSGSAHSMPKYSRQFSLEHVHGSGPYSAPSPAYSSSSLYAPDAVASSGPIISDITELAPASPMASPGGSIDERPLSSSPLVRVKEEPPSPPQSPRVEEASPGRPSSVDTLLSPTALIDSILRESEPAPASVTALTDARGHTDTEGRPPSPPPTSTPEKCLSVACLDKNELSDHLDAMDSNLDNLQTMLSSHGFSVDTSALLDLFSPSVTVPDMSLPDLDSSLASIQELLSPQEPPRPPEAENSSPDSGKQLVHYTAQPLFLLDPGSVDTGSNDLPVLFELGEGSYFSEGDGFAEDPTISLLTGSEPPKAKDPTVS
How it was run: as §1

[4] = molecular target: T2, SPIC (Homo sapiens, UniProt Q8N5J4 1-248); conditions: protein: recombinant; tags: N-terminal GST; dsDNA, one strand shown
T2 sequence: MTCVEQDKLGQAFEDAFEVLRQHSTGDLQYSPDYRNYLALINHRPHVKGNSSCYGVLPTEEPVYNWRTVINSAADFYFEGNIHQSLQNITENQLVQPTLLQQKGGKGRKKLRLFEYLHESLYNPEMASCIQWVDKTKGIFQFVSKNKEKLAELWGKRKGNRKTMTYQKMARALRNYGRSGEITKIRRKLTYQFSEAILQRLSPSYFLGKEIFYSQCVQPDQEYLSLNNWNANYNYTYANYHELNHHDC
How it was run: as §1

[5] = molecular target: ELF4 (Homo sapiens, UniProt Q99607 1-663); conditions: protein: recombinant; tags: N-terminal GST; dsDNA, one strand shown
Chain of ELF4 (Q99607 whole entry): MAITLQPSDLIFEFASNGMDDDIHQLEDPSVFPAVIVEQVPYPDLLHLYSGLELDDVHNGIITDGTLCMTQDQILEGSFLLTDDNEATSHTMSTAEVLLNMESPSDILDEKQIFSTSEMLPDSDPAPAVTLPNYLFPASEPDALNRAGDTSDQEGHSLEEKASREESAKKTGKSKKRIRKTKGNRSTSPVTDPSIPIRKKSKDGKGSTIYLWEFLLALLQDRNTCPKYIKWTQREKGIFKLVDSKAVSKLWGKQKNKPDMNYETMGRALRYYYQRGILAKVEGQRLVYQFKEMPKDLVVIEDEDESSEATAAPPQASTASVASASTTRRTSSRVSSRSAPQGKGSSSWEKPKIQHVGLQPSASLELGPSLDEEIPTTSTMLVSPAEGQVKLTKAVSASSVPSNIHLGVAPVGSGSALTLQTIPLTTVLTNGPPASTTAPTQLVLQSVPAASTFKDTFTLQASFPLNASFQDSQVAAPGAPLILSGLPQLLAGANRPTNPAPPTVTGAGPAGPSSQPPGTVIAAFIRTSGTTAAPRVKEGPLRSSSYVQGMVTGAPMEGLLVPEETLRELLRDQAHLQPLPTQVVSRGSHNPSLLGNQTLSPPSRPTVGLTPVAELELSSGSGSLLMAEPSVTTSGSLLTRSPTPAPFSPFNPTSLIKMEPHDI
How it was run: as §1

[6] = molecular target: T3, ELK4 (Homo sapiens, UniProt P28324-2 1-405); conditions: protein: recombinant; tags: N-terminal GST; dsDNA, one strand shown
T3 sequence: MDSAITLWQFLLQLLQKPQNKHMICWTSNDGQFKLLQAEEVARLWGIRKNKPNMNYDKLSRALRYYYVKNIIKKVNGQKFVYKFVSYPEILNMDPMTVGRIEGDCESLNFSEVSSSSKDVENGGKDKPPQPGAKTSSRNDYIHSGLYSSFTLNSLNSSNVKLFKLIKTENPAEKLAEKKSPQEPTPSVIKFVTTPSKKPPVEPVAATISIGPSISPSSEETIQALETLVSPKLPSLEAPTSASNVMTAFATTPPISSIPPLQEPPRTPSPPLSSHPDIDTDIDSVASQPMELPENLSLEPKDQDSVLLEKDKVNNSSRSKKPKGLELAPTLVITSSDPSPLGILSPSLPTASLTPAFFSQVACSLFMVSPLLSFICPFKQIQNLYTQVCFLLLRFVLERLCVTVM
How it was run: as §1

[7] = molecular target: T4, ETV2 (Homo sapiens, UniProt O00321 1-342); conditions: protein: recombinant; tags: N-terminal GST; dsDNA, one strand shown
T4 sequence: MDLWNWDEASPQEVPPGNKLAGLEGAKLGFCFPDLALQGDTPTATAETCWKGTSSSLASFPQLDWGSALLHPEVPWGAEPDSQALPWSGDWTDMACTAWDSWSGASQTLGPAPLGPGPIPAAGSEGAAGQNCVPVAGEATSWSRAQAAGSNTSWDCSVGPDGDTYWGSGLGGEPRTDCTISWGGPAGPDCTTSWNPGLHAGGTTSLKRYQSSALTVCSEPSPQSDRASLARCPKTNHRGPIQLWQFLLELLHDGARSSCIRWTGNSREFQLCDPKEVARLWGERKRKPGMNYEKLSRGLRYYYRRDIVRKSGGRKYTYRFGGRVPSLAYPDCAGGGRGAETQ
How it was run: as §1

[8] = molecular target: T5, ELF3 (Homo sapiens, UniProt P78545 1-371); conditions: protein: recombinant; tags: N-terminal GST; dsDNA, one strand shown
T5 sequence: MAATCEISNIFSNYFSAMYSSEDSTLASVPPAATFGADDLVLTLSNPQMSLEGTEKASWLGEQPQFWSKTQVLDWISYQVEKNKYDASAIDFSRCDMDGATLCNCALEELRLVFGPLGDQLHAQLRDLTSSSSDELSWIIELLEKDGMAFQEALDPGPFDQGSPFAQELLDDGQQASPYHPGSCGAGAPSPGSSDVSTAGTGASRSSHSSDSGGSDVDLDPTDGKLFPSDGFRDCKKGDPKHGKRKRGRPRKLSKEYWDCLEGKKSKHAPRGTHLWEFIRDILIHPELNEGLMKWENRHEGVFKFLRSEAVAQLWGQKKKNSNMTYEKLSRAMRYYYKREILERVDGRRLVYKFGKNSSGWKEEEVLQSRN
How it was run: as §1

[9] = molecular target: CRX (Homo sapiens, UniProt O43186 1-299); conditions: protein: recombinant; tags: N-terminal GST; dsDNA, one strand shown
Chain of CRX (O43186 whole entry): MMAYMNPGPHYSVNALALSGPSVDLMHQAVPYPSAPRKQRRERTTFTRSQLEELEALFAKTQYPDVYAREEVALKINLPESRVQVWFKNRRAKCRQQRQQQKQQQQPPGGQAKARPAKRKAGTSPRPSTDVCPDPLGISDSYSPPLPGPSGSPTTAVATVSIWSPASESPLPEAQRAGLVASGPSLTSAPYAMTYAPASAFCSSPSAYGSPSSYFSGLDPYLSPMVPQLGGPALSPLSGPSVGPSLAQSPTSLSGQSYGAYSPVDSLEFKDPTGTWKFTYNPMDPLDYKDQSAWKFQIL
How it was run: as §1

[10] = molecular target: ETV1 (Homo sapiens, UniProt P50549 1-477); conditions: protein: recombinant; tags: N-terminal GST; dsDNA, one strand shown
Chain of ETV1 (P50549 whole entry): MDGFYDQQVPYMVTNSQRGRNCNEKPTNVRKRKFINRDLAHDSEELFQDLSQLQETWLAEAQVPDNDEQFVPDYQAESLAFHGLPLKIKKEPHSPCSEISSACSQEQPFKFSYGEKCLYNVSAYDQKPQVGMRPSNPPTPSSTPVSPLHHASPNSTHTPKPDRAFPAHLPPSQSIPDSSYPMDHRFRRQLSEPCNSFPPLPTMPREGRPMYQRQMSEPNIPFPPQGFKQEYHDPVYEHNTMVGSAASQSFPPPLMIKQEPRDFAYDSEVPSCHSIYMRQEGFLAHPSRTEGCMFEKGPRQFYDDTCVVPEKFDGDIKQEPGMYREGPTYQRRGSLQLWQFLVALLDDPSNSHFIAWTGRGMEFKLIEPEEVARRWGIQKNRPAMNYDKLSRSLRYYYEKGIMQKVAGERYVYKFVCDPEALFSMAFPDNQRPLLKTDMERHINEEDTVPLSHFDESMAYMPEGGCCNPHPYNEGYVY
How it was run: as §1

[11] = molecular target: T6, ERF (Homo sapiens, UniProt P50548 1-548); conditions: protein: recombinant; tags: N-terminal GST; dsDNA, one strand shown
T6 sequence: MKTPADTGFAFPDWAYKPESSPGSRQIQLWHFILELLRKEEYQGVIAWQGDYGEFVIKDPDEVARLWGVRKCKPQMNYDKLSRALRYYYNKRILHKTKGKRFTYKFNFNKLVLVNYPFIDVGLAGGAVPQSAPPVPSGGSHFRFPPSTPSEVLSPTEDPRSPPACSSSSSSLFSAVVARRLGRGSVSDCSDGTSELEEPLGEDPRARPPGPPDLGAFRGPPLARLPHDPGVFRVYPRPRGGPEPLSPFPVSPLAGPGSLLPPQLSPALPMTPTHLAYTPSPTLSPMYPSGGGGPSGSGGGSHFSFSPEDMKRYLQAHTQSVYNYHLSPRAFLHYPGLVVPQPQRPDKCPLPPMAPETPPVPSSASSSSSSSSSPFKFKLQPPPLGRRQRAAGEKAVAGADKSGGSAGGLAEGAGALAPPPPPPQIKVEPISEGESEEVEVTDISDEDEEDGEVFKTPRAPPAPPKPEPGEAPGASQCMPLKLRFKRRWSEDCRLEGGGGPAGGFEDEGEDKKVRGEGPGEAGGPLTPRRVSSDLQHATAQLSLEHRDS
How it was run: as §1

[12] = molecular target: T7, ETV3L (Homo sapiens, UniProt Q6ZN32 1-361); conditions: protein: recombinant; tags: N-terminal GST; dsDNA, one strand shown
T7 sequence: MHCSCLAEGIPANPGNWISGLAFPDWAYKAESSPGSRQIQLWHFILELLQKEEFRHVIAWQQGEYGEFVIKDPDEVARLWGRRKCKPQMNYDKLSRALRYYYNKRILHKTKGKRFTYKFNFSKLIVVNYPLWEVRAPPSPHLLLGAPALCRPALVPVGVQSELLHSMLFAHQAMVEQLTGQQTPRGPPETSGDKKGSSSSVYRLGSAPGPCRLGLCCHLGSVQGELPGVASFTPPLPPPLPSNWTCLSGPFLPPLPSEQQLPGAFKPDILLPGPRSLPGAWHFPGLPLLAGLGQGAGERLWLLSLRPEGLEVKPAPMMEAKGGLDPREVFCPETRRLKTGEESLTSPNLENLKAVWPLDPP
How it was run: as §1

[13] = molecular target: T8, ETS2 (Homo sapiens, UniProt P15036 1-469); conditions: protein: recombinant; tags: N-terminal GST; dsDNA, one strand shown
T8 sequence: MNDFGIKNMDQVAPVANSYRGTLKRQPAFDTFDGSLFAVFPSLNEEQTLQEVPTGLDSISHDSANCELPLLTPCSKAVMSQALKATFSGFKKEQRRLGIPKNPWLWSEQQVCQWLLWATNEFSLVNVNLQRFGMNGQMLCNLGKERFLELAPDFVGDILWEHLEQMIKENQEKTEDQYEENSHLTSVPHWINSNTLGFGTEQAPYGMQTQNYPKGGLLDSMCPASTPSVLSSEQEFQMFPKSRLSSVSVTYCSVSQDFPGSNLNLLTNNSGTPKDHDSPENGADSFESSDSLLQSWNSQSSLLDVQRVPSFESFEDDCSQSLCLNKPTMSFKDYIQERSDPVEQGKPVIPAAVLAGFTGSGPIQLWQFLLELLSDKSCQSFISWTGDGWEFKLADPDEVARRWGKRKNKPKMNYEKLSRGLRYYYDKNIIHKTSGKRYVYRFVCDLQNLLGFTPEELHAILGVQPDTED
How it was run: as §1

[14] = molecular target: T9, SPDEF (Homo sapiens, UniProt O95238 1-335); conditions: protein: recombinant; tags: N-terminal GST; dsDNA, one strand shown
T9 sequence: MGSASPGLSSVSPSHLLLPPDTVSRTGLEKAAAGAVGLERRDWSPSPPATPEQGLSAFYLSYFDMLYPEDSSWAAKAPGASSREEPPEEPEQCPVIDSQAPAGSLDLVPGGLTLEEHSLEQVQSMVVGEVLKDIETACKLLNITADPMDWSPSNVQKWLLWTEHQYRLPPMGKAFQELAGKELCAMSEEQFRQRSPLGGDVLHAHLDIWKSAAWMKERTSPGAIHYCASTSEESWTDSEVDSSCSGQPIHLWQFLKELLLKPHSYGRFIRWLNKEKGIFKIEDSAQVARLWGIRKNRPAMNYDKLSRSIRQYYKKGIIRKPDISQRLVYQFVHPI
How it was run: as §1

[15] = molecular target: T10, ETV7 (Homo sapiens, UniProt Q9Y603 1-341); conditions: protein: recombinant; tags: N-terminal GST; dsDNA, one strand shown
T10 sequence: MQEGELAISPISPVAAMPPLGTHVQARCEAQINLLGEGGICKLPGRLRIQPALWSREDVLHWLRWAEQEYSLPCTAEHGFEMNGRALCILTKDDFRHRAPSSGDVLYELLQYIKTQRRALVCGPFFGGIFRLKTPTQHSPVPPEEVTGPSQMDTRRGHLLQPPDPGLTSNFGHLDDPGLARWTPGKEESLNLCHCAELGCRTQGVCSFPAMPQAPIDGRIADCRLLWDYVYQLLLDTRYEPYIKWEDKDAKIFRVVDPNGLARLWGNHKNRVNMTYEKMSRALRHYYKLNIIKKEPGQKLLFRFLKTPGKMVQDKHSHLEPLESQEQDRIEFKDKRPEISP
How it was run: as §1

[16] = molecular target: T11, ELF5 (Homo sapiens, UniProt Q9UKW6-2 1-255); conditions: protein: recombinant; tags: N-terminal GST; dsDNA, one strand shown
T11 sequence: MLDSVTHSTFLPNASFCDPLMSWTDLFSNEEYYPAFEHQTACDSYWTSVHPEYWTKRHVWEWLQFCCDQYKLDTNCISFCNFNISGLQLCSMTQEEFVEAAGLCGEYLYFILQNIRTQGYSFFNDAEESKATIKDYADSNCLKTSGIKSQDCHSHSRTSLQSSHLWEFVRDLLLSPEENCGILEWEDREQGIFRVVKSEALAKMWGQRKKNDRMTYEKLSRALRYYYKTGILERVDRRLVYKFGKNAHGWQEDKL
How it was run: as §1

[17] = molecular target: T12, ETV3 (Homo sapiens, UniProt P41162-2 1-143); conditions: protein: recombinant; tags: N-terminal GST; dsDNA, one strand shown
T12 sequence: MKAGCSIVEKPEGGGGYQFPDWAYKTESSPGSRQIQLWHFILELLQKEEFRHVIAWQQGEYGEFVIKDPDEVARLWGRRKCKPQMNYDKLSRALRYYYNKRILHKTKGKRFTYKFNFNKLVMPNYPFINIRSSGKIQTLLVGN
How it was run: as §1

[18] = molecular target: ETV6 (Homo sapiens, UniProt P41212 1-452); conditions: protein: recombinant; tags: N-terminal GST; dsDNA, one strand shown
Chain of ETV6 (P41212 whole entry): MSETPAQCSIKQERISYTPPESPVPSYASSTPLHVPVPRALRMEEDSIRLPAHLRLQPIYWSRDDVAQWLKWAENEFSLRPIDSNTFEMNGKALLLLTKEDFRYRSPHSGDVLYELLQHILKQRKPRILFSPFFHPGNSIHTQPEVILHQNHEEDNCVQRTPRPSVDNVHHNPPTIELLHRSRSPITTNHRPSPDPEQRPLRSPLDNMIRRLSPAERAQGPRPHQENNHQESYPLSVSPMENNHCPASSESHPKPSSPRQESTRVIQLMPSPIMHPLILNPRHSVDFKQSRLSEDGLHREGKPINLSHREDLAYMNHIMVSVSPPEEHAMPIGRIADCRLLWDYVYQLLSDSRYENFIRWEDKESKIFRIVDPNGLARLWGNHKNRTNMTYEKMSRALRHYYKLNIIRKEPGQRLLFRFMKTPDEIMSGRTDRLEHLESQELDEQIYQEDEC
How it was run: as §1

## CTTGTA
[1]
  binding signal: 1.32 fold enrichment (6-mer frequency, TF over GST control)
[2]
  binding signal: 1.33 fold enrichment (6-mer frequency, TF over GST control)
[3]
  binding signal: 1.34 fold enrichment (6-mer frequency, TF over GST control)
[4]
  binding signal: 1.22 fold enrichment (6-mer frequency, TF over GST control)
[5]
  binding signal: 1.37 fold enrichment (6-mer frequency, TF over GST control)
[6]
  binding signal: 1.64 fold enrichment (6-mer frequency, TF over GST control)
[7]
  binding signal: 1.41 fold enrichment (6-mer frequency, TF over GST control)
[8]
  binding signal: 1.27 fold enrichment (6-mer frequency, TF over GST control)
[9]
  binding signal: 1.27 fold enrichment (6-mer frequency, TF over GST control)
[10]
  binding signal: 1.41 fold enrichment (6-mer frequency, TF over GST control)
[11]
  binding signal: 1.45 fold enrichment (6-mer frequency, TF over GST control)
[12]
  binding signal: 1.26 fold enrichment (6-mer frequency, TF over GST control)
[13]
  binding signal: 1.44 fold enrichment (6-mer frequency, TF over GST control)
[14]
  binding signal: 1.45 fold enrichment (6-mer frequency, TF over GST control)
[15]
  binding signal: 1.17 fold enrichment (6-mer frequency, TF over GST control)
[16]
  binding signal: 1.36 fold enrichment (6-mer frequency, TF over GST control)
[17]
  binding signal: 1.48 fold enrichment (6-mer frequency, TF over GST control)
[18]
  binding signal: 1.37 fold enrichment (6-mer frequency, TF over GST control)
